Measurements as given in publication PMC7862700, “An all-to-all approach to the identification of sequence-specific readers for epigenetic DNA modifications on cytosine”.

Assays:
Experiment in all cases: DAPPL (digital affinity profiling via proximity ligation, sequencing); 10 mM Tris-HCl pH 7.5, 50 mM NaCl, 1 mM DTT, 4% glycerol, room temperature, 30 min; GST-TFs on glutathione beads, 16-mer random dsDNA library, 0.1% formaldehyde crosslink after washing; high values mean tight binding
ETV5 = ETV5 (Homo sapiens, UniProt P41161 1-510); conditions: protein: recombinant; tags: N-terminal GST; dsDNA, one strand shown
Outline: (§1)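 In yeast, human transcription factors were expressed with a GST fusion, then pulled down on glutathione beads and given DNA barcodes. Pooled with a tag-only sample, they were exposed to 200 nmole of a 16-mer random double-stranded DNA library (Tris/NaCl/DTT/glycerol buffer, room temperature, 30 min), washed, crosslinked with 0.1% formaldehyde, proximity-ligated using BsaI/T4 ligase for 1 h at 37 °C, PCR-amplified and read on an Illumina NextSeq500. Each hexamer's frequency of reads for a factor, divided by the matching frequency for the tag-only sample, gives the binding signal.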

HSF1 = HSF1 (Homo sapiens, UniProt Q00613 1-529); conditions: protein: recombinant; tags: N-terminal GST; chain copies: 3; dsDNA, one strand shown
Outline: as §1

SPIC = target: T1, SPIC (Homo sapiens, UniProt Q8N5J4 1-248); conditions: protein: recombinant; tags: N-terminal GST; dsDNA, one strand shown
T1 sequence: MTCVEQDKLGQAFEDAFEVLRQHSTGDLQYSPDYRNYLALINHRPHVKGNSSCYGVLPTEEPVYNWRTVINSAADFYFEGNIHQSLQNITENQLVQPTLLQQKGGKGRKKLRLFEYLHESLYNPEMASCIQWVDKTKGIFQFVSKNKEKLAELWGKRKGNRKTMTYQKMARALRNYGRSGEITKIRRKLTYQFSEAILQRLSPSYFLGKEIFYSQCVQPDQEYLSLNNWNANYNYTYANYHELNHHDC
Outline: as §1

ELK4 = target: T2, ELK4 (Homo sapiens, UniProt P28324-2 1-405); conditions: protein: recombinant; tags: N-terminal GST; dsDNA, one strand shown
T2 sequence: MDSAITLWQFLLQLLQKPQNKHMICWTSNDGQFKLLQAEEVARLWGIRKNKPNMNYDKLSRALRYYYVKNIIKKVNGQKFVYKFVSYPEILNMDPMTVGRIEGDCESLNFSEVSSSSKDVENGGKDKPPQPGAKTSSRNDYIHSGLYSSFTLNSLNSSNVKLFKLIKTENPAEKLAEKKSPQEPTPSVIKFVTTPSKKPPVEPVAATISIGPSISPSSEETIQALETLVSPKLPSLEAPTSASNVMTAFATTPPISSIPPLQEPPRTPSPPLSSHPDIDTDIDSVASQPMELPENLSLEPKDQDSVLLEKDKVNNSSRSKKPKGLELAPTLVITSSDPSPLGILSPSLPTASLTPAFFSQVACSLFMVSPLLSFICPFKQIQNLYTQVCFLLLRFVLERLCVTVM
Outline: as §1

CRX = CRX (Homo sapiens, UniProt O43186 1-299); conditions: protein: recombinant; tags: N-terminal GST; dsDNA, one strand shown
Outline: as §1

ETV1 = ETV1 (Homo sapiens, UniProt P50549 1-477); conditions: protein: recombinant; tags: N-terminal GST; dsDNA, one strand shown
Outline: as §1

ERF = target: T3, ERF (Homo sapiens, UniProt P50548 1-548); conditions: protein: recombinant; tags: N-terminal GST; dsDNA, one strand shown
T3 sequence: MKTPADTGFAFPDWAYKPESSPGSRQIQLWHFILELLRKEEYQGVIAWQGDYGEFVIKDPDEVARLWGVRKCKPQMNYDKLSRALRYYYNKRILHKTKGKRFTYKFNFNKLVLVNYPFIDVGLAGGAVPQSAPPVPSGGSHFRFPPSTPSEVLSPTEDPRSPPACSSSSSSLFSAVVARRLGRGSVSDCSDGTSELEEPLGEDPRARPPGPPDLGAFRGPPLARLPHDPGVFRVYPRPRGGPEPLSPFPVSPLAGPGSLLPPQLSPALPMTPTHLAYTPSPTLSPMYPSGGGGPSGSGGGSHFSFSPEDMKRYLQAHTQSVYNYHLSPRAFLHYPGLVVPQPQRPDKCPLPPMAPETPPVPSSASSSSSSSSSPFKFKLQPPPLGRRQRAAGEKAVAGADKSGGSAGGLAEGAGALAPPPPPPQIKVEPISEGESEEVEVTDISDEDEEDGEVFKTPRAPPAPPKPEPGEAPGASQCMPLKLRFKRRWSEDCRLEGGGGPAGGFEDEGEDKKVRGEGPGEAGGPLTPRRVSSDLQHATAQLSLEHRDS
Outline: as §1

ETV3L = target: T4, ETV3L (Homo sapiens, UniProt Q6ZN32 1-361); conditions: protein: recombinant; tags: N-terminal GST; dsDNA, one strand shown
T4 sequence: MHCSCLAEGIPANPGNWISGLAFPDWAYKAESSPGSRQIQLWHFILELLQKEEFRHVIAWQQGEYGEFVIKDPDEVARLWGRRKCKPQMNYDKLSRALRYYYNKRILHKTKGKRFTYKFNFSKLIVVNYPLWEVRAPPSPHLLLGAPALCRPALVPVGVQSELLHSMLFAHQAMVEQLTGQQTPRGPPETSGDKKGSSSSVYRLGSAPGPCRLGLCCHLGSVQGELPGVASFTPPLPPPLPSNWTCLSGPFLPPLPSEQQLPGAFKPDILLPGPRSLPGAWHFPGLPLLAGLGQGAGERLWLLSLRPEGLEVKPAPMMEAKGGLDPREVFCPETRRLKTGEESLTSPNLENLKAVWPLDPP
Outline: as §1

FEV = target: T5, FEV (Homo sapiens, UniProt Q99581 1-238); conditions: protein: recombinant; tags: N-terminal GST; dsDNA, one strand shown
T5 sequence: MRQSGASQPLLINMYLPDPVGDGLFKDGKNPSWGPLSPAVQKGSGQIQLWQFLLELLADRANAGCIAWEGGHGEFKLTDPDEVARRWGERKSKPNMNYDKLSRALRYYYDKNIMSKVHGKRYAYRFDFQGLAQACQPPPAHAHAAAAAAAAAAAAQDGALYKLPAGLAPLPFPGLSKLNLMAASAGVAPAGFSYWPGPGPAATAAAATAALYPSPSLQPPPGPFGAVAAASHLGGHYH
Outline: as §1

ELF4 = ELF4 (Homo sapiens, UniProt Q99607 1-663); conditions: protein: recombinant; tags: N-terminal GST; dsDNA, one strand shown
Outline: as §1

ETV2 = target: T6, ETV2 (Homo sapiens, UniProt O00321 1-342); conditions: protein: recombinant; tags: N-terminal GST; dsDNA, one strand shown
T6 sequence: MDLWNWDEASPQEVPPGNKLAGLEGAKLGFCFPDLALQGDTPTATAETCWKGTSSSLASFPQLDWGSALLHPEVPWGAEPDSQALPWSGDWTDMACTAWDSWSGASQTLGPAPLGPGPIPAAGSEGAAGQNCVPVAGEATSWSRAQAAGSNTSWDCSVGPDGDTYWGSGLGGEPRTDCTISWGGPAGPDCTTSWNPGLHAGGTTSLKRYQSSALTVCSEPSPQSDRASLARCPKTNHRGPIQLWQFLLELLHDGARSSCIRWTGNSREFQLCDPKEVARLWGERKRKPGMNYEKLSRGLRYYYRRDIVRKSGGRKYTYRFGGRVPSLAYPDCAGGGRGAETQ
Outline: as §1

ELF3 = target: T7, ELF3 (Homo sapiens, UniProt P78545 1-371); conditions: protein: recombinant; tags: N-terminal GST; dsDNA, one strand shown
T7 sequence: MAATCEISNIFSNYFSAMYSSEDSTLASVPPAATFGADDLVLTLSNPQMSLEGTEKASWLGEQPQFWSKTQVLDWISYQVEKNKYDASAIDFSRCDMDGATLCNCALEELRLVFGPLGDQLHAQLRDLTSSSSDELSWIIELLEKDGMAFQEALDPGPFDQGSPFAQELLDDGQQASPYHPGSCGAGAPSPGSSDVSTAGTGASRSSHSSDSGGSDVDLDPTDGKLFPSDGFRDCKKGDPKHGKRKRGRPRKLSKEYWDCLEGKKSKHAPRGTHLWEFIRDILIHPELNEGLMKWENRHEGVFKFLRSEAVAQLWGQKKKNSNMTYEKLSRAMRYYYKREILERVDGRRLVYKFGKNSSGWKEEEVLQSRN
Outline: as §1

ETS2 = target: T8, ETS2 (Homo sapiens, UniProt P15036 1-469); conditions: protein: recombinant; tags: N-terminal GST; dsDNA, one strand shown
T8 sequence: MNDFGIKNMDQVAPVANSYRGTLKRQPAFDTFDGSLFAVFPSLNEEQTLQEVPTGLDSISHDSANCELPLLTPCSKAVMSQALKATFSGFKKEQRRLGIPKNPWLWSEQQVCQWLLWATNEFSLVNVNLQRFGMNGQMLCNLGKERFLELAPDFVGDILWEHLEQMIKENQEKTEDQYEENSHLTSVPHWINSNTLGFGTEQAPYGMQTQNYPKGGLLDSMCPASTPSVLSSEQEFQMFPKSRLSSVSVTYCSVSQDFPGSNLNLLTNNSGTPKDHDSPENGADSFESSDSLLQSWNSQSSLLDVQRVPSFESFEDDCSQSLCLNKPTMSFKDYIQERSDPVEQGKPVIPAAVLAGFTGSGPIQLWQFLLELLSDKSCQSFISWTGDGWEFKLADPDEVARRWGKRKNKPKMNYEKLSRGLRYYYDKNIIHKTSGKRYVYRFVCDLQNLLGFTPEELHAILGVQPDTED
Outline: as §1

SPDEF = target: T9, SPDEF (Homo sapiens, UniProt O95238 1-335); conditions: protein: recombinant; tags: N-terminal GST; dsDNA, one strand shown
T9 sequence: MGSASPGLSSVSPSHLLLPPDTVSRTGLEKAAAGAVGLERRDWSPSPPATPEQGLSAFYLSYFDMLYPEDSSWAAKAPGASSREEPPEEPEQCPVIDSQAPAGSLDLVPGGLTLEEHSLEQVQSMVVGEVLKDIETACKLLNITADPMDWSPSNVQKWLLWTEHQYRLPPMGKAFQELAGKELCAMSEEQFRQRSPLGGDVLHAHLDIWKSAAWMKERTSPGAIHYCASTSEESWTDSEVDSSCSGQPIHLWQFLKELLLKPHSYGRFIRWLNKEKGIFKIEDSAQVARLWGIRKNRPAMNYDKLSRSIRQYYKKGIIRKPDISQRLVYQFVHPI
Outline: as §1

ETV7 = target: T10, ETV7 (Homo sapiens, UniProt Q9Y603 1-341); conditions: protein: recombinant; tags: N-terminal GST; dsDNA, one strand shown
T10 sequence: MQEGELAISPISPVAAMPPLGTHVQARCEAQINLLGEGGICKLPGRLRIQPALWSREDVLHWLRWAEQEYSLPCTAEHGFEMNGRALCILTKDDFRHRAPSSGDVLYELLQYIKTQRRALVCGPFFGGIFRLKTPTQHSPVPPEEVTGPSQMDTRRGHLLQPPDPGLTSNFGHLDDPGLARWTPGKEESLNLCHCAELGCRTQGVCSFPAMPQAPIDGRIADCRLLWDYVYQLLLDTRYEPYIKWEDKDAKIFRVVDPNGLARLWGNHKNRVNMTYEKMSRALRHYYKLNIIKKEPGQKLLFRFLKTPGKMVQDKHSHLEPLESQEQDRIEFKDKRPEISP
Outline: as §1

ETV3 = target: T11, ETV3 (Homo sapiens, UniProt P41162-2 1-143); conditions: protein: recombinant; tags: N-terminal GST; dsDNA, one strand shown
T11 sequence: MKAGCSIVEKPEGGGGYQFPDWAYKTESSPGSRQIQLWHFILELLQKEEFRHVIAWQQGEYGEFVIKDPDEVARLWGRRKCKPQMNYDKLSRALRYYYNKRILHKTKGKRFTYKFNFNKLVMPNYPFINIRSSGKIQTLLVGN
Outline: as §1

ETV6 = ETV6 (Homo sapiens, UniProt P41212 1-452); conditions: protein: recombinant; tags: N-terminal GST; dsDNA, one strand shown
Outline: as §1

ETV1, sequence (P50549 whole entry): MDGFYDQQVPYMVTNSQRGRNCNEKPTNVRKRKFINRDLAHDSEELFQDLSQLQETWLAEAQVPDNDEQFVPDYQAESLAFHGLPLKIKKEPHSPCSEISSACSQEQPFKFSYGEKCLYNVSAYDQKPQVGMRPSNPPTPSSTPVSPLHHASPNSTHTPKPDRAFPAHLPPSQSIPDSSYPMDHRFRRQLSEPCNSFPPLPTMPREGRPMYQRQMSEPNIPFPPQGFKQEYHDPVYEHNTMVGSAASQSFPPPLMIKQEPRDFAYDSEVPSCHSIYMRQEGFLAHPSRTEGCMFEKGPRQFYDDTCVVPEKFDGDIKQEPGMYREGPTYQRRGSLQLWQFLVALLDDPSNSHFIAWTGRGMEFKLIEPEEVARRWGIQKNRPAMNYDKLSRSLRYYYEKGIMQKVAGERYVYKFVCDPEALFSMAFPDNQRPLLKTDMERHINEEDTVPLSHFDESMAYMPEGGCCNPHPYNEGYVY
ETV5, sequence (P41161 whole entry, the tested form may be a part): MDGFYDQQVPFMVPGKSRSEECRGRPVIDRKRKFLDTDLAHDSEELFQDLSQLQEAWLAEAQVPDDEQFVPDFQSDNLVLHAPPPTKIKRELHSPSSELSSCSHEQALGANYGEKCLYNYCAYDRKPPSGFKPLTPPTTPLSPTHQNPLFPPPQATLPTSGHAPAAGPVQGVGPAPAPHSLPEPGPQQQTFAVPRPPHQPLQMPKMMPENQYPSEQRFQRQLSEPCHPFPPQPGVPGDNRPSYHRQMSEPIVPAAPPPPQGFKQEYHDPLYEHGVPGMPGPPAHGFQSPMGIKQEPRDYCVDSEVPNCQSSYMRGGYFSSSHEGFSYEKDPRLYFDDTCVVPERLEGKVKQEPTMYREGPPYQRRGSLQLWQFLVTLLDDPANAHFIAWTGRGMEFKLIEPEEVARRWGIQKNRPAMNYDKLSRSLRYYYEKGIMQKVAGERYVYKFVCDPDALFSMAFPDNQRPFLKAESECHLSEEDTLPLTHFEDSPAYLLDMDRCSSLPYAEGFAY
CRX, sequence (O43186 whole entry): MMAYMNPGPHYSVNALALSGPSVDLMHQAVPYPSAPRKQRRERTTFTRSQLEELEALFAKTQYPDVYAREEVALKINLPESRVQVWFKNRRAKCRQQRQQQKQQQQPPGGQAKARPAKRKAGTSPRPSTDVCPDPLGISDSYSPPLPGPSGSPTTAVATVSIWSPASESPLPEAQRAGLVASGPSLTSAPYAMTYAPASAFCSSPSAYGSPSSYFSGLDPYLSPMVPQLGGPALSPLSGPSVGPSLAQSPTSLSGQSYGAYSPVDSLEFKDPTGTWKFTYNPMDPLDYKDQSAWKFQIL
HSF1, sequence (Q00613 whole entry): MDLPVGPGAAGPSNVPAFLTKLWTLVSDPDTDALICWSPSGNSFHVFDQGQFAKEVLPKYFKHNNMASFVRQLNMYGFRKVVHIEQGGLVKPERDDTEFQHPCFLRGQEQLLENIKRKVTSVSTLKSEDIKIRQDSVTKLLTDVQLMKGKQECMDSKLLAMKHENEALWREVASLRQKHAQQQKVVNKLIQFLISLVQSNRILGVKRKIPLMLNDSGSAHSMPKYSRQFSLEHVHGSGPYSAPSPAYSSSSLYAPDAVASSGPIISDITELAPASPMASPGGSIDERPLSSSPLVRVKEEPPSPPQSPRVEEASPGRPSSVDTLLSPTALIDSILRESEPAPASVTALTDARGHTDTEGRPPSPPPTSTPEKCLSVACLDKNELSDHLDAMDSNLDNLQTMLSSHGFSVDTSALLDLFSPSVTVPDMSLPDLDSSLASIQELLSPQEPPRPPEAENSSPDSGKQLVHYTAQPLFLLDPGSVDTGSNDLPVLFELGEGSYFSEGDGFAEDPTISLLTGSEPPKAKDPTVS
ELF4, sequence (Q99607 whole entry): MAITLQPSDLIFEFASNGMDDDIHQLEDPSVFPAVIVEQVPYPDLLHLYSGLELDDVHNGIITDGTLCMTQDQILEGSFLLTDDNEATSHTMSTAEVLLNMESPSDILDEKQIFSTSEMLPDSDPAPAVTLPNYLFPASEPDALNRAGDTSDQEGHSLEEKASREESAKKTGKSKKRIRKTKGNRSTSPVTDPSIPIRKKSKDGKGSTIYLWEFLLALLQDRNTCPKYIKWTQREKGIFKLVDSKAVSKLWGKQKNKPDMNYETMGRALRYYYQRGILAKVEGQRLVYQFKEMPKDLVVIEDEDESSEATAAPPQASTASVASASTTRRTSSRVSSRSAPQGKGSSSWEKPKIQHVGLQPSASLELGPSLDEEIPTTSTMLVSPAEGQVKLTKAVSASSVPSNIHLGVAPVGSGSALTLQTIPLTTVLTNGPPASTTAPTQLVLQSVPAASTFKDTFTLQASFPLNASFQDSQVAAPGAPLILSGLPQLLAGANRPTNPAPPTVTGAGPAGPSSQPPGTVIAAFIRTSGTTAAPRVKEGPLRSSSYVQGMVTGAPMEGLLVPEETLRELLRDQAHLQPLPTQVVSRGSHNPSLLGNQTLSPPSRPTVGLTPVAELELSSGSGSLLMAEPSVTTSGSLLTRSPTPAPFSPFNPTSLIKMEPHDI
ETV6, sequence (P41212 whole entry): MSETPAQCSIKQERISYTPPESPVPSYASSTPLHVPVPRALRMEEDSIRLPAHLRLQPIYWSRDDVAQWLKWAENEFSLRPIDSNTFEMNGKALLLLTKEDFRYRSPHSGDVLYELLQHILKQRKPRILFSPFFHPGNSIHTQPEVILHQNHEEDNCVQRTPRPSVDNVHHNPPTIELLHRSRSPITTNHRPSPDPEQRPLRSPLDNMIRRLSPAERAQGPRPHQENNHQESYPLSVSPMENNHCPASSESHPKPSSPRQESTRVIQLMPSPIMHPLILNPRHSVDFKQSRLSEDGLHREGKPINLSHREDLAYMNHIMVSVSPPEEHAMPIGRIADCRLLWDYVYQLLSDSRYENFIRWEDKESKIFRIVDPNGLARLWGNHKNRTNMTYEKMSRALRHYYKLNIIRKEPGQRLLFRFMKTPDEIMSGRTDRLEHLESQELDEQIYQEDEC

TCATCG
binding signal (ETV5): 1 fold enrichment (6-mer frequency, TF over GST control) | binding signal (HSF1): 1.12 fold enrichment (6-mer frequency, TF over GST control) | binding signal (SPIC): 1.05 fold enrichment (6-mer frequency, TF over GST control) | binding signal (ELK4): 1.05 fold enrichment (6-mer frequency, TF over GST control) | binding signal (CRX): 1.05 fold enrichment (6-mer frequency, TF over GST control) | binding signal (ETV1): 1.03 fold enrichment (6-mer frequency, TF over GST control) | binding signal (ERF): 1.06 fold enrichment (6-mer frequency, TF over GST control) | binding signal (ETV3L): 1.08 fold enrichment (6-mer frequency, TF over GST control)

ATAAGC
binding signal (FEV): 1.02 fold enrichment (6-mer frequency, TF over GST control) | binding signal (ETV5): 1.11 fold enrichment (6-mer frequency, TF over GST control) | binding signal (HSF1): 1.67 fold enrichment (6-mer frequency, TF over GST control) | binding signal (SPIC): 1.08 fold enrichment (6-mer frequency, TF over GST control) | binding signal (ELF4): 1.11 fold enrichment (6-mer frequency, TF over GST control) | binding signal (ETV2): 1.07 fold enrichment (6-mer frequency, TF over GST control) | binding signal (ELF3): 1.12 fold enrichment (6-mer frequency, TF over GST control) | binding signal (CRX): 2.4 fold enrichment (6-mer frequency, TF over GST control) | binding signal (ETV1): 1.11 fold enrichment (6-mer frequency, TF over GST control) | binding signal (ERF): 1.18 fold enrichment (6-mer frequency, TF over GST control) | binding signal (ETV3L): 1.12 fold enrichment (6-mer frequency, TF over GST control) | binding signal (ETS2): 1.08 fold enrichment (6-mer frequency, TF over GST control) | binding signal (SPDEF): 1.07 fold enrichment (6-mer frequency, TF over GST control) | binding signal (ETV7): 1.11 fold enrichment (6-mer frequency, TF over GST control) | binding signal (ETV3): 1.11 fold enrichment (6-mer frequency, TF over GST control) | binding signal (ETV6): 1.02 fold enrichment (6-mer frequency, TF over GST control)
